What all share (assay): DAPPL (digital affinity profiling via proximity ligation, sequencing); 10 mM Tris-HCl pH 7.5, 50 mM NaCl, 1 mM DTT, 4% glycerol, room temperature, 30 min; GST-TFs on glutathione beads, 16-mer random dsDNA library, 0.1% formaldehyde crosslink after washing; high values mean tight binding
The target of one assay is T1, FEV (Homo sapiens, UniProt Q99581 1-238).
T1 sequence: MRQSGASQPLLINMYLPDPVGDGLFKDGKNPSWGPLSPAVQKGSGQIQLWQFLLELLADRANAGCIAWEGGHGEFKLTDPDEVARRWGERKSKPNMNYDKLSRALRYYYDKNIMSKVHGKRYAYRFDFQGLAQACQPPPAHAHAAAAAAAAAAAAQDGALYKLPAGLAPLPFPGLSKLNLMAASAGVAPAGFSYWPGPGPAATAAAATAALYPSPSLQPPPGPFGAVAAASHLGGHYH
The conditions noted are these: protein: recombinant; tags: N-terminal GST; dsDNA, one strand shown. In a few lines:
(§1)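 Pools were built from human transcription factors expressed in yeast as GST fusions, captured on glutathione beads and DNA-barcoded, along with a tag-only sample. Incubation with 200 nmole of a 16-mer random double-stranded DNA library lasted 30 min at room temperature in Tris/NaCl/DTT/glycerol buffer, and was followed by washing, 0.1% formaldehyde crosslinking, proximity ligation, PCR amplification and Illumina NextSeq500 sequencing. Binding signal is the quotient of each hexamer's read frequency for a factor and its frequency for the tag-only sample.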

The next assay has as its target ETV5 (Homo sapiens, UniProt P41161 1-510). The conditions noted are these: protein: recombinant; tags: N-terminal GST; dsDNA, one strand shown. Put shortly:
as §1

In another assay the target is HSF1 (Homo sapiens, UniProt Q00613 1-529). The settings on record: protein: recombinant; tags: N-terminal GST; chain copies: 3; dsDNA, one strand shown. In a few lines: as §1
The target of another assay is T2, SPIC (Homo sapiens, UniProt Q8N5J4 1-248).
T2 sequence: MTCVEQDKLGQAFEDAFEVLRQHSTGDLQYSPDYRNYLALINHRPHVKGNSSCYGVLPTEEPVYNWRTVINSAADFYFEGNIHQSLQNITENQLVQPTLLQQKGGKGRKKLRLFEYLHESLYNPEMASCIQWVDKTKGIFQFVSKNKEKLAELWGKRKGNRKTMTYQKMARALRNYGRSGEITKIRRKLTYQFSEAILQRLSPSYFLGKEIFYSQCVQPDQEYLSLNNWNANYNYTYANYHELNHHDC
The settings on record: protein: recombinant; tags: N-terminal GST; dsDNA, one strand shown. Put shortly:
as §1

The next assay deals with ELF4 (Homo sapiens, UniProt Q99607 1-663). The settings on record: protein: recombinant; tags: N-terminal GST; dsDNA, one strand shown. Put shortly: as §1
In the next assay the target is T3, ELK4 (Homo sapiens, UniProt P28324-2 1-405).
T3 sequence: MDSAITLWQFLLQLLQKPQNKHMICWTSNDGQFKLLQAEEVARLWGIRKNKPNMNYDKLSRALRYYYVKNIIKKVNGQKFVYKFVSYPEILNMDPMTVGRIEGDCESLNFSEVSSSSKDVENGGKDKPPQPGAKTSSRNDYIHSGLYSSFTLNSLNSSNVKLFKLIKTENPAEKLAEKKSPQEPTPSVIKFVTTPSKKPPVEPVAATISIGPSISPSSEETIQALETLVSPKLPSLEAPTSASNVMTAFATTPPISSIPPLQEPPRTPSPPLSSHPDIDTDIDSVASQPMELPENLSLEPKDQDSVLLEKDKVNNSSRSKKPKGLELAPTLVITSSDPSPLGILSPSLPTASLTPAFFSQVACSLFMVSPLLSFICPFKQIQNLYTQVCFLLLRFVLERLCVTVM
The settings on record: protein: recombinant; tags: N-terminal GST; dsDNA, one strand shown. Put shortly:
as §1

For the next assay, the target named is T4, ETV2 (Homo sapiens, UniProt O00321 1-342).
T4 sequence: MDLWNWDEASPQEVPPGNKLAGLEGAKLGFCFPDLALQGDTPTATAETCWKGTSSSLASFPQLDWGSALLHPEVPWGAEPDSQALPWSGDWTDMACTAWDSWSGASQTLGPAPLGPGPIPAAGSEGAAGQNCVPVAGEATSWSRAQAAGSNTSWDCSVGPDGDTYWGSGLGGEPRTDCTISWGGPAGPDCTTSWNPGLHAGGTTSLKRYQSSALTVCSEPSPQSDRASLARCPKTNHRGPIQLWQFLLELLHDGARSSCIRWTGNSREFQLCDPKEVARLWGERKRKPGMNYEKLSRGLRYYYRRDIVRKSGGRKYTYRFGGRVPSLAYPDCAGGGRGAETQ
The settings on record: protein: recombinant; tags: N-terminal GST; dsDNA, one strand shown. In a few lines:
as §1

The next assay addresses T5, ELF3 (Homo sapiens, UniProt P78545 1-371).
T5 sequence: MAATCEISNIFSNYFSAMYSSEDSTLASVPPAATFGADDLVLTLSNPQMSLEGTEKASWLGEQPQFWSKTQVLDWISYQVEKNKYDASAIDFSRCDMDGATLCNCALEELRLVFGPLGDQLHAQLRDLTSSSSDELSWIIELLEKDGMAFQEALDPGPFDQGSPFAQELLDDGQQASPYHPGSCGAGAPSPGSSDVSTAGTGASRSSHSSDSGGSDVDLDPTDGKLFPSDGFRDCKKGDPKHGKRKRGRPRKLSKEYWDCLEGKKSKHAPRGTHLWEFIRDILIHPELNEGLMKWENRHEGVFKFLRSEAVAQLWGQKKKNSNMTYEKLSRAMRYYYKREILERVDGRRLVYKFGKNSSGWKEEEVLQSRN
The settings on record: protein: recombinant; tags: N-terminal GST; dsDNA, one strand shown. In a few lines: as §1

The next assay addresses CRX (Homo sapiens, UniProt O43186 1-299). The conditions noted are these: protein: recombinant; tags: N-terminal GST; dsDNA, one strand shown. Put shortly: as §1
Another assay deals with ETV1 (Homo sapiens, UniProt P50549 1-477). The conditions noted are these: protein: recombinant; tags: N-terminal GST; dsDNA, one strand shown. Put shortly:
as §1

The next assay concerns the target T6, ERF (Homo sapiens, UniProt P50548 1-548).
T6 sequence: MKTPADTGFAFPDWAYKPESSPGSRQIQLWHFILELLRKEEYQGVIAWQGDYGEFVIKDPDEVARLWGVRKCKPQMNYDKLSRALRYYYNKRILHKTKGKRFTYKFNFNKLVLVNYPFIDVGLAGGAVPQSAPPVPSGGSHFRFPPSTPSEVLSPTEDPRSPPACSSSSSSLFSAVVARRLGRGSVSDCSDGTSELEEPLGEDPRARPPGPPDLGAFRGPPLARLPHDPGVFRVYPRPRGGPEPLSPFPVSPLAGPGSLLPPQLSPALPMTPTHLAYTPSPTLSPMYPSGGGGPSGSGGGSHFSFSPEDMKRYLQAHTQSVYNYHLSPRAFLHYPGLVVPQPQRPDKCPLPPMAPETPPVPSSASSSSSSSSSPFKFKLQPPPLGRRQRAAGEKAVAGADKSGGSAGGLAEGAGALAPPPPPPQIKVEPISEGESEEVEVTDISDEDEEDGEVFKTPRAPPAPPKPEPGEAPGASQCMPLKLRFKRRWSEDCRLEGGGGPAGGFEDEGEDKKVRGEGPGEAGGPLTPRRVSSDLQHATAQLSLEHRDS
The conditions noted are these: protein: recombinant; tags: N-terminal GST; dsDNA, one strand shown. Put shortly:
as §1

Another assay deals with T7, ETV3L (Homo sapiens, UniProt Q6ZN32 1-361).
T7 sequence: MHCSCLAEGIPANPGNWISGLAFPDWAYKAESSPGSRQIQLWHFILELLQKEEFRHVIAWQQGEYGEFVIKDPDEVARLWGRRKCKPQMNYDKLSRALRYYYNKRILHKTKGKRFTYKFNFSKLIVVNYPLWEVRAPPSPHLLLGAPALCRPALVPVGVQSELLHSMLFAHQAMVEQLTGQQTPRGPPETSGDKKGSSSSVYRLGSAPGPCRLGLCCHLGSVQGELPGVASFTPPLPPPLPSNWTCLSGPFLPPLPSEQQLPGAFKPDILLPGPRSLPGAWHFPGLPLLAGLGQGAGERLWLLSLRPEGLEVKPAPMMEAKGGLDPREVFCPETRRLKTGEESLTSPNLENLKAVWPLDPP
The settings on record: protein: recombinant; tags: N-terminal GST; dsDNA, one strand shown. In a few lines: as §1

A further assay has as its target T8, ETS2 (Homo sapiens, UniProt P15036 1-469).
T8 sequence: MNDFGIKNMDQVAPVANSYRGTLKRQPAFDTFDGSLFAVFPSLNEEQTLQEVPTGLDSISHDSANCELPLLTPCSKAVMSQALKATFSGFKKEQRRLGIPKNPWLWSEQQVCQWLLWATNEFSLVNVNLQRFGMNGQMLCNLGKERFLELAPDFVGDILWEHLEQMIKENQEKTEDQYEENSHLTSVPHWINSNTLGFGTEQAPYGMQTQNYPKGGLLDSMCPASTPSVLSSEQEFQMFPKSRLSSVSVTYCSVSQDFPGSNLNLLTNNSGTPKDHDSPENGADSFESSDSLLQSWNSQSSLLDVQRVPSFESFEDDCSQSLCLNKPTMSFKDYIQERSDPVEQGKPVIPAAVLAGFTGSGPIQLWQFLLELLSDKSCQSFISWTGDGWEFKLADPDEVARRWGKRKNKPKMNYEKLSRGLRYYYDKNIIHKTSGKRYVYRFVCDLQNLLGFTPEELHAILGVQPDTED
The settings on record: protein: recombinant; tags: N-terminal GST; dsDNA, one strand shown. In a few lines:
as §1

For a further assay, the target named is T9, SPDEF (Homo sapiens, UniProt O95238 1-335).
T9 sequence: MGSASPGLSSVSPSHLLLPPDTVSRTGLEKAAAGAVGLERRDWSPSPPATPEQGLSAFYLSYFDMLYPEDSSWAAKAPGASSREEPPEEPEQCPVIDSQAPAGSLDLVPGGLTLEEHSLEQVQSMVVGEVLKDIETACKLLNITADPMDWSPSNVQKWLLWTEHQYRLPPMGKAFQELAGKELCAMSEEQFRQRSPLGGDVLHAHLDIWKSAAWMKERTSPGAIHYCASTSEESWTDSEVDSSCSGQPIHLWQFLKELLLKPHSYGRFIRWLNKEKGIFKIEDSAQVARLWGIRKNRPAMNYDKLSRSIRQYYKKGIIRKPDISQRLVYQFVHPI
The conditions noted are these: protein: recombinant; tags: N-terminal GST; dsDNA, one strand shown. Put shortly:
as §1

Another assay concerns the target T10, ETV7 (Homo sapiens, UniProt Q9Y603 1-341).
T10 sequence: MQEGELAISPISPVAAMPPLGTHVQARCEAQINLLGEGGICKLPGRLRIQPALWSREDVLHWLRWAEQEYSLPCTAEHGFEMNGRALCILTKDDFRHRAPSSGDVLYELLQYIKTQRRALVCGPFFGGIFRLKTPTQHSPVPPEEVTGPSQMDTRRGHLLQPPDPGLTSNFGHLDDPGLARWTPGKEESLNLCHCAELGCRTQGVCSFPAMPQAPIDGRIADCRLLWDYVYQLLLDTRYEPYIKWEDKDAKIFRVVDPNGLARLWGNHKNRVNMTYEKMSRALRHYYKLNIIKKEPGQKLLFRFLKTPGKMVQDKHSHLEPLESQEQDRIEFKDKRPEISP
The settings on record: protein: recombinant; tags: N-terminal GST; dsDNA, one strand shown. Put shortly:
as §1

A further assay has as its target T11, ELF5 (Homo sapiens, UniProt Q9UKW6-2 1-255).
T11 sequence: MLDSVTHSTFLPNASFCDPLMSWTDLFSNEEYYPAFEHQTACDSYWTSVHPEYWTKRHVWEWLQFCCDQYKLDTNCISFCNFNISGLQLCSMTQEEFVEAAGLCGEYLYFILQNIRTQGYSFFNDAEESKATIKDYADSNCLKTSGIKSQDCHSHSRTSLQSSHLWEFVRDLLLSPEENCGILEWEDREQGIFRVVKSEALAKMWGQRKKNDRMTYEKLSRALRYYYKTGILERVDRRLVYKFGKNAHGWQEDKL
The settings on record: protein: recombinant; tags: N-terminal GST; dsDNA, one strand shown. In a few lines:
as §1

The target of another assay is T12, ETV3 (Homo sapiens, UniProt P41162-2 1-143).
T12 sequence: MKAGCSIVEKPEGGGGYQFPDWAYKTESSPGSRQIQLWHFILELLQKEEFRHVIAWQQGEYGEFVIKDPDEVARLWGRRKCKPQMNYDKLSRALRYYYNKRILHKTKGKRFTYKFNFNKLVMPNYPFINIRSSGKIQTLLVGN
The settings on record: protein: recombinant; tags: N-terminal GST; dsDNA, one strand shown. Put shortly:
as §1

The target in a further assay is ETV6 (Homo sapiens, UniProt P41212 1-452). The conditions noted are these: protein: recombinant; tags: N-terminal GST; dsDNA, one strand shown. Put shortly:
as §1

Sequence of CRX (O43186 whole entry): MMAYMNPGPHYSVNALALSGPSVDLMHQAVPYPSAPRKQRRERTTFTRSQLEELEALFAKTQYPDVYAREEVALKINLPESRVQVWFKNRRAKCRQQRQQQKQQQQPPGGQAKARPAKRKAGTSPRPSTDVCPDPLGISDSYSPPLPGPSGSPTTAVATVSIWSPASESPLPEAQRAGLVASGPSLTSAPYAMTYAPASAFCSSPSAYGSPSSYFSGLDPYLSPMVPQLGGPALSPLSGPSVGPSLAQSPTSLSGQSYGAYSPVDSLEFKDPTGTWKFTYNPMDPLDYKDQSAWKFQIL
Sequence of ETV6 (P41212 whole entry): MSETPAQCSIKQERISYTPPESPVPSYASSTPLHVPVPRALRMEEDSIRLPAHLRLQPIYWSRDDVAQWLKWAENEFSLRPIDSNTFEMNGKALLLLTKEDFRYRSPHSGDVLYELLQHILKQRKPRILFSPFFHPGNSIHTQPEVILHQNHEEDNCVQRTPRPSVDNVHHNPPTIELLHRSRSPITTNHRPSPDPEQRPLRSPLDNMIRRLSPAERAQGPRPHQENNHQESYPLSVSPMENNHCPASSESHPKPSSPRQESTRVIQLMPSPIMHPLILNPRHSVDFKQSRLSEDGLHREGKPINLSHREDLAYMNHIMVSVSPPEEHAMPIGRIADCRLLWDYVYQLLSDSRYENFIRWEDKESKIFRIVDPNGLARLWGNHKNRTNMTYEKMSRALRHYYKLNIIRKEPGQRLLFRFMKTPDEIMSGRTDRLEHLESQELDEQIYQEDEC
Sequence of ETV1 (P50549 whole entry): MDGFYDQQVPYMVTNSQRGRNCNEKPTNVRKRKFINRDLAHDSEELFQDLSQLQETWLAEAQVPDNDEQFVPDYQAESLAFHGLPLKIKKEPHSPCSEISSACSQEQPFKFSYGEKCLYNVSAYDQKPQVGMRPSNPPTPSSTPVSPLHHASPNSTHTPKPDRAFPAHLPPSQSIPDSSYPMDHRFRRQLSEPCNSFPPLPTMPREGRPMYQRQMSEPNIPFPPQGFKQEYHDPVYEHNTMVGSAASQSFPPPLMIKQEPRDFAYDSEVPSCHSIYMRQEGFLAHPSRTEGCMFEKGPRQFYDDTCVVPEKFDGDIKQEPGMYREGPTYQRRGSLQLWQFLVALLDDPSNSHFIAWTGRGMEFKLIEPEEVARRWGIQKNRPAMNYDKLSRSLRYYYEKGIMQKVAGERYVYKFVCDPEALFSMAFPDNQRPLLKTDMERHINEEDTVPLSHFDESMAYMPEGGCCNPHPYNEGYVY
Sequence of ETV5 (P41161 whole entry): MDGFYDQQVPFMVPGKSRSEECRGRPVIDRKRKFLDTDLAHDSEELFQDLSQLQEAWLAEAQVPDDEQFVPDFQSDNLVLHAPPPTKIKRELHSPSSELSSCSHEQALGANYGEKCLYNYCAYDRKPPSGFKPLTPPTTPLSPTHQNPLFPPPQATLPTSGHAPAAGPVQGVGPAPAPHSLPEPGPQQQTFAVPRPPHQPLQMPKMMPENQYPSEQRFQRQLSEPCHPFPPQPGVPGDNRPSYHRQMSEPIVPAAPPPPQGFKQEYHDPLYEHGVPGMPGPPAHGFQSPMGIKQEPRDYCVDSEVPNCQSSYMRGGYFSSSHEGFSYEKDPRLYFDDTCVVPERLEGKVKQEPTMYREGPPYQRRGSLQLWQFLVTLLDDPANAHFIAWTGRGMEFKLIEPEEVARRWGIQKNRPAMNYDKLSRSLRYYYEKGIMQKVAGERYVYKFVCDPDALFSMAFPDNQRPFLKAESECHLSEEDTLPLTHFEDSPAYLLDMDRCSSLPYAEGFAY
Sequence of ELF4 (Q99607 whole entry): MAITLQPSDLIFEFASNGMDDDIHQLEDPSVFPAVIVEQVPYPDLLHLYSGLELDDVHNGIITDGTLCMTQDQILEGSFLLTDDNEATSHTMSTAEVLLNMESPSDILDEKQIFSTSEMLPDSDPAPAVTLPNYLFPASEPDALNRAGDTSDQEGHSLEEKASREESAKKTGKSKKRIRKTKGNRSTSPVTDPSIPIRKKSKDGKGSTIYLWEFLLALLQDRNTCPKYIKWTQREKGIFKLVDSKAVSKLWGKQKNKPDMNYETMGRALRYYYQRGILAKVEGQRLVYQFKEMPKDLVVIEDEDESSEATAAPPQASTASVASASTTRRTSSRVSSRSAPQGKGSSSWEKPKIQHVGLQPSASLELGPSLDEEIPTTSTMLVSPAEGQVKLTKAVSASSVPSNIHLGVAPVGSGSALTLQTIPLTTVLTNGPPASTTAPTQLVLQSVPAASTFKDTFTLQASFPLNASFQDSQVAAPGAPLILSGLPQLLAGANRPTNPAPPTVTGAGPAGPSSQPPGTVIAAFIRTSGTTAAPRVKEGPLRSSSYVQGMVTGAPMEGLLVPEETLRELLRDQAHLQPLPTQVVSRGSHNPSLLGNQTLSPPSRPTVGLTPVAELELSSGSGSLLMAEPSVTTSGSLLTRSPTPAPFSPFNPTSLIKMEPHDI
Sequence of HSF1 (Q00613 whole entry): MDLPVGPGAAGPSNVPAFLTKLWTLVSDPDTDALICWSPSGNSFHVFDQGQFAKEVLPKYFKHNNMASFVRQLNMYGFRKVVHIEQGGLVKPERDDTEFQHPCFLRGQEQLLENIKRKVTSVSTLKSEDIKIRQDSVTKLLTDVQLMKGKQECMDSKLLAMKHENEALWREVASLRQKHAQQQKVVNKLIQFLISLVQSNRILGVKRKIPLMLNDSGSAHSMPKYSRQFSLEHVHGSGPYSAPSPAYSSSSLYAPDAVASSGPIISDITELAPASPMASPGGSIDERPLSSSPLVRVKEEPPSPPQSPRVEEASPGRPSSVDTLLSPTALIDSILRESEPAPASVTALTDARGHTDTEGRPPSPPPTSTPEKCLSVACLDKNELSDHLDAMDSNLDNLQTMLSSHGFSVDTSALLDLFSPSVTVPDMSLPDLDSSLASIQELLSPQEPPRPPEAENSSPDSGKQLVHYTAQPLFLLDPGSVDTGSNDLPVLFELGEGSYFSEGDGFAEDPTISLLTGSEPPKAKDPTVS

Turning to TATCAT, the binding signal was 1.16 fold enrichment (6-mer frequency, TF over GST control) in the assay with FEV; 1.07 fold enrichment (6-mer frequency, TF over GST control) with ETV5; 1.16 fold enrichment (6-mer frequency, TF over GST control) with HSF1; 1.25 fold enrichment (6-mer frequency, TF over GST control) with SPIC; 1.21 fold enrichment (6-mer frequency, TF over GST control) in the assay with ELF4; 1.16 fold enrichment (6-mer frequency, TF over GST control) in the assay with ELK4. Moreover, the binding signal in the assay with ETV2 was 1.24 fold enrichment (6-mer frequency, TF over GST control); with ELF3, 1.11 fold enrichment (6-mer frequency, TF over GST control); with CRX, 1.41 fold enrichment (6-mer frequency, TF over GST control); with ETV1, 1.13 fold enrichment (6-mer frequency, TF over GST control); with ERF, 1.14 fold enrichment (6-mer frequency, TF over GST control); with ETV3L it was 1.21 fold enrichment (6-mer frequency, TF over GST control). In addition, the binding signal with ETS2 was 1.13 fold enrichment (6-mer frequency, TF over GST control); with SPDEF, 1.09 fold enrichment (6-mer frequency, TF over GST control); with ETV7, 1.1 fold enrichment (6-mer frequency, TF over GST control); with ELF5, 1.15 fold enrichment (6-mer frequency, TF over GST control); with ETV3, 1.21 fold enrichment (6-mer frequency, TF over GST control); in the assay with ETV6 it was 1.05 fold enrichment (6-mer frequency, TF over GST control).

Source of the values: PMC7862700, “An all-to-all approach to the identification of sequence-specific readers for epigenetic DNA modifications on cytosine”.
